CRFR2-BP antag = antagonists of CRF-BP/CRF-R2 complex, primary screen, cell-based, HEK293, calcium dye fluorescence, uHTS; CRF-induced calcium fluorescence; actives 0.59% (n = 350,000); AID 588475, 2011; inhibition, % at 11.8 µM;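 active means inhibition of the ligand-induced calcium signal above about 50% at the single tested concentration, limit read from the data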
CRFBP-R2 agonist = agonists of CRF-BP/CRF-R2 complex, primary screen, cell-based, HEK293, calcium dye fluorescence, uHTS; calcium dye fluorescence (FLIPR); percent of saturating CRF peptide response; CRF-binding protein / CRF receptor 2 complex (human); AID 588473, 2011; activation, % at 13.2 µM; actives 0.46% (n = 350,000);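 active means activation of at least 50%, plus an integration ratio under a set limit after plate pattern correction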;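 further: plate controls were neutral control wells without compound for no effect and CRF at EC100 for full effect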
MPTP block = mitochondrial permeability transition pore inhibitors, primary screen, biochemical, isolated mouse mitochondria, absorbance; Ca2+ swelling absorbance, 30 min; actives 1.4% (n = 360,000); inhibition, % at 10 µM;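 active means inhibition of 50% or more, scaled per plate between neutral and stimulator controls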;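 further: 0% = DMSO wells given calcium and 100% = 1 mM EGTA wells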
TMEM16A inh = TMEM16A chloride channel inhibitors, primary screen, cell-based, HTS; normalized B-score (activity score, 25-100; higher = stronger inhibition) at 10 µM; HEK293 TMEM16A/YFP iodide influx fluorescence, ionomycin; actives 1.2% (n = 310,000); Anoctamin-1 (Mus musculus), Q8BHY3;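 active means ratio plate-corrected score three or more library SD toward inhibition, starting fluorescence score within five deviations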;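 further: score derived from kinetic fluorescence span divided by baseline fluorescence per well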
Target sequence (Q8BHY3 whole entry, looked up): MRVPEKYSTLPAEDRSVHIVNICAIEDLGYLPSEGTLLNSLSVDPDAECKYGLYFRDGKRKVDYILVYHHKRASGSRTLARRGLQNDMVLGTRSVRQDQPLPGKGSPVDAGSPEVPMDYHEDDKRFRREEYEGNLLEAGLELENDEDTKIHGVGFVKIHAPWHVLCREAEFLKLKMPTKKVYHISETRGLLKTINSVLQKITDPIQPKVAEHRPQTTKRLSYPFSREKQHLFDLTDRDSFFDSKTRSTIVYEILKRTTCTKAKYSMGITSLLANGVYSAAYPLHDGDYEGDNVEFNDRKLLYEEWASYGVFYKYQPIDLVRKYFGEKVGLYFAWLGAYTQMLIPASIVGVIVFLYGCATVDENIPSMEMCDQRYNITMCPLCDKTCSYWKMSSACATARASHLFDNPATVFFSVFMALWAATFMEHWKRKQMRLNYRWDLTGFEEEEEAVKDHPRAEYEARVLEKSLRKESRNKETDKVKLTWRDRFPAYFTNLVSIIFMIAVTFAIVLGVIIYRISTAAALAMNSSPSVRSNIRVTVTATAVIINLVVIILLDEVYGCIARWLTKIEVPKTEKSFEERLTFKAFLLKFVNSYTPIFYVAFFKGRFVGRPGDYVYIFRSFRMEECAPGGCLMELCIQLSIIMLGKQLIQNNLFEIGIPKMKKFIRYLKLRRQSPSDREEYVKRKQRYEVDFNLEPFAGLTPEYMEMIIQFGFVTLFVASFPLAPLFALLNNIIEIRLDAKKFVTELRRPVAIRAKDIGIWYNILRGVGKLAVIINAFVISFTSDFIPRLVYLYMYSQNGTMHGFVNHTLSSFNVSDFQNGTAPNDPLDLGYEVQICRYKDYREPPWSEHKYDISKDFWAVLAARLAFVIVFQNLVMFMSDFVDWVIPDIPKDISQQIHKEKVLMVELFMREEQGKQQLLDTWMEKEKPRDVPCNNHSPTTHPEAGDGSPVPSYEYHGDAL
GRIN3A LBD mod = binders of NR3A ligand-binding domain, primary screen, biophysical, differential scanning fluorimetry, uHTS | Glutamate receptor ionotropic, NMDA 3A (GRIN3A) ligand-binding domain | NR3A LBD differential scanning fluorimetry, Tm shift; 0% = protein alone, 100% = glycine-bound protein | Tm shift relative to glycine control, % at 25 µM | actives 2.5% (n = 340,000) | AID 1259313, 2017;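 active means melting temperature shift of at least 10% of the positive control shift, at one fixed dose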
TMEM16A act = TMEM16A chloride channel activators or potentiators, primary screen, cell-based, HTS; Anoctamin-1 (Mus musculus), Q8BHY3; B-score at 10 µM; actives 0.3% (n = 340,000); HEK293 TMEM16A/YFP-H148Q/I152L, iodide quench fluorescence; stronger effect = lower value;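 active means fluorescence-ratio B-score plate-corrected deviation score at least 3 library SD below zero, with starting fluorescence score within 5 deviations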;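 further: channel opened by trigger with iodide after compound preincubation; score built on the fluorescence ratio of max minus min over baseline; more negative score means more quench and so TMEM16A activation or potentiation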
Rh123 counter = fluorescence retest of MPTP screen hits in isolated mitochondria, single concentration. shares compounds with MPTP block. membrane potential, Rhodamine 123 fluorescence. inhibition, % at 10 µM. actives 78% (n = 5,000); in the data active means inhibition above about 22%;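 further: 0% = DMSO vehicle and 100% = positive control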
MPTP swell DR = mitochondrial permeability transition pore inhibitors, dose response, biochemical, absorbance, uHTS hits; actives 58% (n = 780); shares compounds with MPTP block; isolated mitochondria swelling; IC50, µM; AID 651561, 2012; in the data active means IC50 below about 20 µM
MPTP cs DR = fluorescent counter-screen in isolated mitochondria, dose response, counter-screen for MPTP inhibitor project, biochemical, fluorescence, uHTS hits; shares compounds with MPTP block; isolated mitochondria counterscreen, fluorescence read-out; IC50, µM; actives 49% (n = 780); AID 651564, 2012; in the data active means IC50 below about 80 µM
* hit, by the source's call; i = inactive; . = no result given. Shown are actives, neighbours in structure and some others; about 5.1% of the full set was active somewhere.

SMILES | CRFR2-BP antag | CRFBP-R2 agonist | MPTP block | TMEM16A inh | GRIN3A LBD mod | TMEM16A act | Rh123 counter | others
Cc1ccc2[nH]c(C(=O)N/N=C/c3ccc([N+](=O)[O-])cc3)c(C)c2c1 | 4 | 0 | 51* | i | 20* | i | 74*
CC(C)OC(=O)NCCOC(=O)Nc1cccc(Cl)c1 | 9 | -3 | 100* | i | 1 | i | 93*
O=C(/C=C/c1cccc(C(F)(F)F)c1)Nc1cccc(C(F)(F)F)c1 | 2 | 2 | 87* | 100* | 14* | -7.2* | 85*
COc1cc(OC)cc(C(=O)Nc2cc(C)nn2-c2ccccc2)c1 | -11 | 0 | -1 | i | -6 | i | .
O=C(Nc1cccc(Cl)c1)O/N=C\c1ccncc1 | -27 | 3 | 82* | i | -1 | i | 93*
COc1ccc(-c2nnc(SCC(=O)N3CCN(c4ccccc4)CC3)o2)cc1OC | -11 | -2 | -2 | i | 2 | i | .
Cn1c(SCc2cccc([N+](=O)[O-])c2)nc2c(c1=O)SCC2 | 33 | -1 | 58* | i | 1 | i | 49*
O=S(=O)(c1ccc(Br)cc1)N1CCC2(CC1)OCCO2 | -7 | 1 | -1 | i | 2 | i | .
O=C(NCc1cccnc1)c1ccc(COc2ccc(Cl)cc2)cc1 | 9 | 0 | 66* | i | -1 | i | 63*
O=C(COC(=O)c1c2c(nc3ccccc13)CCCC2)Nc1ccc2c(c1)OCO2 | 7 | 0 | -3 | i | -1 | i | .
CCCCNc1nc(NCc2ccccc2)nc2ccccc12 | . | . | 78* | . | . | . | 118*
O=C(CCC(=O)c1cccs1)NCc1ccc(Cl)cc1 | -4 | 0 | 1 | i | -2 | i | .
O=C(NNC(=O)c1cccc(S(=O)(=O)N2CCc3ccccc32)c1)c1ccccc1 | 2 | 1 | 100* | . | 3 | i | 83*
ON=C1c2ccccc2-c2ccc(O)cc21 | 14 | -7 | -1 | . | -15 | i | .
Cc1oc(-c2cccc(Cl)c2)nc1CN1CCCC(C(=O)NC(C)c2ccc3c(c2)OCCO3)C1 (stereo unspecified) | -4 | -3 | 51* | i | -2 | i | 15 | MPTP swell DR=12*;MPTP cs DR=20*
O=C(COc1cccc2cccnc12)N/N=C/c1ccccc1O | 14 | -1 | 1 | i | 0 | i | .
CC1(C(=O)NS(=O)(=O)c2ccccc2C(F)(F)F)CCN1C(=O)CCc1ccccc1 (stereo unspecified) | . | . | 0 | . | . | . | .
Cc1ccccc1OCCC(=O)Nc1ccc(F)c(Cl)c1 | 9 | 13 | 85* | i | -2 | i | 85*
CCCc1nc2ccc(C)cn2c1Cc1ccccc1C(F)(F)F | . | . | -4 | . | . | . | .
Cc1cccc(Nc2nc(N3CCN(C)CC3)nc(N)c2[N+](=O)[O-])c1 | -29 | -1 | 69* | i | 4 | i | -15 | MPTP swell DR=i;MPTP cs DR=>80
c1ccc(-c2cc3nc(NCC4CC4)nc(NCC4CCCCC4)c3s2)cc1 | . | . | 75* | . | . | . | 97*
CCOc1ccccc1C(=O)Nc1ccc(C(=O)c2ccccc2)cc1 | 11 | 0 | 1 | i | 1 | i | .
O=[N+]([O-])c1ccc(N/N=C2\CC3CC=CC23)c([N+](=O)[O-])c1 (stereo unspecified) | -7 | -1 | 92* | i | 0 | i | 75*
COC(=O)c1sccc1NC(=O)Nc1ccc(Cl)c(Cl)c1 | 1 | 7 | 103* | i | -1 | i | 107*
O=C1NC(=S)S/C1=C\c1ccc(SCc2ccccc2)o1 | 39 | 19 | 78* | i | -5 | i | 62*
SMILES | CRFR2-BP antag | CRFBP-R2 agonist | MPTP block | TMEM16A inh | GRIN3A LBD mod | TMEM16A act | Rh123 counter | others
O=C(Nc1cccc(Cl)c1)OCCN1CCN(Cc2ccccc2)CCC1=O | 3 | -2 | 93* | i | -3 | i | 89*
Cc1oc(-c2ccc(Cl)cc2)nc1CN1CCC(C(=O)N2CCN(Cc3ccccc3)CC2)CC1 | 12 | 1 | 57* | i | 0 | i | 9 | MPTP swell DR=i;MPTP cs DR=30*
COc1cccc(-c2cnc(C(O)c3cc(F)cc(Cl)c3)[nH]2)c1 (stereo unspecified) | . | . | 4 | . | . | . | .
CCc1ccccc1NC(=O)Nc1cc(F)ccc1F | 5 | -1 | 58* | i | -8 | i | 88*
CC(C)(C)c1ccc(NC(=O)Nc2ccc(F)cc2)cc1 | -11 | 19 | 99* | i | 14* | i | 88*
O=C(Cc1ccccc1)N/N=C/c1ccc(-c2ccc([N+](=O)[O-])cc2)o1 | -37 | 11 | 3 | i | 5 | i | .
CC(/C=C1\SC(=S)N(CC(=O)O)C1=O)=C\c1ccccc1 | 1 | -2 | 5 | i | 0 | i | .
Cc1cc(C)c2nc(NNC(=O)c3ccc(S(=O)(=O)N4CC(C)CC(C)C4)cc3)sc2c1 (stereo unspecified) | -17 | -1 | 10 | i | 5 | i | .
Cn1nccc1C(=O)N/N=C/c1c(O)ccc2ccccc12 | -6 | 4 | 4 | i | 7 | i | .
COc1ccc(CCC2=NCCN2C(CC(C)C)c2nc3ccccc3[nH]2)cc1 (stereo unspecified) | . | . | 0 | . | . | . | .
CN(CC(=O)Nc1cccc(F)c1)C(=O)Cc1n[nH]c(=O)c2ccccc12 | -7 | -1 | -2 | i | -2 | i | .
Cc1ccccc1C(=O)N1CCC(C(=O)NCCc2ccc(S(N)(=O)=O)cc2)CC1 | 3 | 0 | 1 | i | 0 | i | .
CCCCn1c(N)c(N(CC(C)C)C(=O)c2oc3ccc(Br)cc3c2C)c(=O)[nH]c1=O | 20 | -1 | 0 | i | -4 | i | .
COc1ccc(C(=O)COC(=O)CNC(=O)c2cc(OC)cc(OC)c2)cc1 | -2 | -1 | 0 | i | 0 | i | .
O=C(Cc1ccc(Cl)cc1)Nc1cccc(S(=O)(=O)Nc2ccccc2F)c1 | -1 | -1 | 60* | i | 6 | i | 64*
